The source made the active and inactive calls. How the source made its calls: active means hit-call score of the fitted dose curve at least 0.9, where 1 is the maximum; inactive means score below 0.9.

Broadly, the AC50 is the concentration giving half of the maximal activity seen.

A short description of the test: CEETOX_H295R_OHPROG: CeeTox H295R High-throughput Steroidogenesis Assay for OH-Progesterone (OHPROG) (AID 2283435). To be noted: actives raise or lower the signal. As for the experimental part:
CEETOX_H295R is a cell-based, multiplexed-readout assay that uses H295R, a human adrenal gland cell line, with measurements taken at 48 hours after chemical dosing in a 96-well plate.CEETOX_H295R_OHPROG is one of 23 assay component(s) measured or calculated from the CEETOX_H295R assay. It is designed to make measurements of hormone induction, a form of inducible reporter, as detected with absorbance signals by HPLC-MS-MS technology.Data from the assay component CEETOX_H295R_OHPROG was analyzed into 1 assay endpoint. This assay endpoint, CEETOX_H295R_OHPROG, was analyzed with bidirectional fitting relative to DMSO as the negative control and baseline of activity. Using a type of inducible reporter, gain or loss-of-signal activity using HPLC-MS-MS was used to understand synthesis of 17alpha-hydroxyprogesterone in H295R cell line at 48hr of chemical exposure. To generalize the intended target to other relatable targets, this assay endpoint is annotated to the steroid hormone intended target family, where the subfamily is progestagens.
Cell culture and media preparation procedures were conducted in accordance with OECD Test No. 456 guidelines, with minor modifications. H295R cells (ATCC CRL-2128) were expanded for 5 passages and frozen in batches in liquid nitrogen. Prior to the steroidogenesis assay, H295R cells were thawed and passed at least 4 times. The maximum passage was 10. Cells were maintained in a 1:1 mixture of DMEM/F12 supplemented with 5ml/L ITS+ Premix (BD Bioscience) and 12.5 ml/L Nu-Serum (BD Bioscience). After seeding cells into 96-well plates at 50-60% confluency, cells were allowed to adhere overnight. Prior to chemical testing, culture medium was replaced with 175 uL medium containing 10 uM forskolin to stimulate steroidogenesis for 48 hours. Following prestimulation, forskolin medium was replaced with medium containing test chemical solubilized in DMSO (ensuring a final concentration of 0.1% DMSO). Test chemicals were incubated for 48 hours, then the medium was removed and split into 2 vials containing approximately 75uL each, and stored at -80 C prior to hormone analysis. For steroid quantification, media samples were shipped to OpAns, LLC (Durham, NC) on dry ice, and samples were thawed to room temperature prior to liquid-liquid extraction. Steroid hormones were extracted from media samples using methyl tertbutyl ether (MTBE). An extra derivatization with dansyl chloride was included for estrogen (estrone and estradiol) detection only. Steroid hormones were separated by HPLC, eluted using a reverse phase C18 gradient with electrospray positive ionization, followed by quantification by tandem mass spectrometry (MS/MS). Data were acquired on a MassHunter Workstation Acquisition version B03.01 (Agilent Technologies, Inc.) and processed using MassHunter Quantitative Analysis for QQQ. Accuracy was determined for each hormone analyte from 3 standards to determine upper and lower limits of quantification (ULOQ and LLOQ, respectively) using a 7-point standard curve. Precision and accuracy of the extraction and quantification methods were calculated as the percent relative standard deviation (%RSD) of the spiked standards and percent spiked standard recovered, respectively. […] Test medium was removed following chemical exposure, and cell viability was evaluated in the same wells by MTT. MTT procedures were as follows: after removal of test medium, 500 uL of 0.5 mg/ml of 3-[4,5-dimethylthiazol-2-y]2,5-diphenyltetrazoliumbromide solution was added to the cells. Following a 4-hour incubation at 37 C and 5% CO2 to allow formazan-crystal formation, the MTT solution was removed and blue formazan salt crystals were solubilized using 500uL anhydrous isopropanol with shaking for 20 minutes. Absorbance was read at 570 and 650nm using a Packard Fusion microplate reader. Background correction of absorbance units was used to determine percent change relative to controls. […]
With `CCCCCCCCC(=O)O`, the result was inactive. Take `COc1ccc([N+](=O)[O-])cc1N`: the AC50 was 6.07 µM (active). Consider `O=C(O)c1ccccc1C(c1ccc(O)cc1)c1ccc(O)cc1`, for which the AC50 was 7.38 µM (active). Consider `COC(=O)CCCCC(=O)OC`, for which the compound was called inactive. With `CCc1ccc(CCOc2ccc(CC3SC(=O)NC3=O)cc2)nc1` (stereo unspecified), the result was inactive. In the case of `CN1CCC[C@H]1c1cccnc1`, the compound was classed as inactive. On the same count and under the same terms, with `C[C@@H]1C[C@H]2[C@@H]3CCC4=CC(=O)C=C[C@]4(C)[C@@]3(F)[C@@H](O)C[C@]2(C)[C@@]1(O)C(=O)COP(=O)(O)O` the entry was “inactive”. Regarding `O=c1c(-c2ccc(O)cc2)coc2cc(O)ccc12`, the AC50 is 26.5 µM (active). As to `Nc1cccc2c(N)cccc12`, the AC50 was 1.78 µM (active). For the compound `CC1=C(/C=C/C(C)=C/C=C/C(C)=C/C(=O)O)C(C)(C)CCC1`, the outcome was inactive.

With `NC(=O)N(O)[C@@H]1C=C[C@H](Oc2cccc(Oc3ccc(F)cc3)c2)C1`, the compound was classed as inactive. In the case of `CC#C[C@]1(O)CC[C@H]2[C@@H]3CCC4=CC(=O)CCC4=C3[C@@H](c3ccc(N(C)C)cc3)C[C@@]21C`, the AC50 is 0.218 µM (active). `OC1CCC(C2CCCCC2)CC1` (stereo unspecified): the outcome was inactive. Consider `Oc1cccc(O)c1`, for which the compound was called inactive. Consider `CCc1nn(C2CCCCC2)c2cc(C3(C#N)CCC(C(=O)O)CC3)ccc12` (stereo unspecified), for which the compound was called inactive. Turning to `CCCOC(=O)c1ccc(O)cc1`, the AC50 was 7.73 µM (active).

Consider `O=[N+]([O-])c1ccc(O)cc1`, for which the AC50 is 27.3 µM (active). Take `CCC(=C(c1ccc(O)cc1)c1ccc(OCCN(C)C)cc1)c1ccccc1`: the compound was called inactive. On to `c1ccc2c(c1)ccc1ccccc12`, for which the AC50 is 55.1 µM (active). As to `c1ccc2cc3c(ccc4ccccc43)cc2c1`, the half-maximal activity concentration (AC50) is 6.08 µM (active). On to `CCCCCCCCCCCCCCCS(=O)(=O)Oc1ccccc1`, for which the AC50 was 5.48 µM (active).

For the origin of these results see PubChem BioAssay (EPA / NIEHS).
